Screening data deposited in PubChem BioAssay by National Center for Advancing Translational Sciences (NCATS).
A selection: hits, their analogues and other compounds. The true share with any hit is near 17%.
TDP1 cell noCPT: qHTS for Inhibitors of human tyrosyl-DNA phosphodiesterase 1 (TDP1): qHTS in cells in absence of CPT; DT40 Tdp1-/- hTDP1 cells, no CPT, ATP luminescence, 48 h; Potency, µM (series often up to 46.2 µM), inactives show top-dose activity change, negative = growth inhibition, actives largely listed as inhibitors; 15% of 420,000 active; AID 686978, 2013; further: on the % scale 0 is the no-effect control and ±100 the full control effect; nearly all actives have a fitted effect of over 55% in size
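DT40 Tdp1-/-;hTDP1 cells, no CPT (DMSO vehicle only), 400 cells/well; compounds pin-transferred; ≥48 hr, 37 °C; CellTiter-Glo 30 min RT dark, luminescence read.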
DT40 TDP1 CPT: growth inhibition of DT40 Tdp1-/-;hTDP1 cells with camptothecin (screen for TDP1 inhibitors). chicken DT40 Tdp1-/-;hTDP1 cells + 20 nM CPT, ATP luminescence, 48 h. Potency, µM (titrated, usually from 46.2 µM), without a hit: top-dose activity change, negative = growth inhibition, usual class: inhibitors. 12% of 420,000 active; further: on the % scale 0 is the no-effect control and ±100 the full control effect; nearly all actives have a fitted effect of over 55% in size
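Cell growth measured by CellTiter-Glo luminescence after a minimum 48 h, 37 C compound exposure with 20 nM CPT in Tdp1-knockout DT40 cells stably expressing hTDP1, seeded 400/well; qHTS titration format.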
TGFb inhibitor: blocks TGF-b signaling. HepG2 CAGA-GFP TGF-b/SMAD3 reporter, GFP fluorescence, 18 h; TGF-beta stimulated, 500 pg/mL final. Potency, µM (doses to about 46.1 µM), for inactives: top-dose activity, negative = inhibition, actives largely listed as inhibitors. 1.2% of 410,000 active. AID 588855; further: on the % scale 0 is the no-effect control and ±100 the full control effect; nearly all actives have a fitted effect of over 65% in size
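Per well, imaged GFP fluorescence of HEPG2 CAGA-GFP cells gives the signal; cells get compound, then TGF-beta (500 pg/mL final), 18 h at 37 degrees C; %Activity versus -TGF-beta and +DMSO controls.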
HT1080 IDH1KD tx: toxicity to HT-1080 IDH1 knockdown cells (counter line); HT-1080 IDH1 knockdown viability, ATP luminescence, 48 h; Potency, µM (doses to about 46.1 µM), for the others: at the highest dose activity, negative = toxicity, hits mostly cytotoxic; 2% of 360,000 active; AID 686971;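 further: 0% = DMSO wells and -100% = cell-free medium wells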
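Luminescent ATP read-out (CellTiter-Glo, 10 min at room temperature) after 48 h compound exposure at 37 °C gave viability of IDH1-knockdown HT-1080 cells. Activity was normalised to DMSO and cell-free wells, then fitted as concentration-response curves.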
HT1080NT lethal: kills 2HG-producing HT-1080-NT fibrosarcoma cells | Potency, µM (series often up to 46.1 µM), for inactives: top-dose activity, negative = less viability, hits mostly cytotoxic | 1.6% of 360,000 active | HT-1080-NT fibrosarcoma viability, CellTiter-Glo ATP luminescence, 48 h | AID 686970;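 further: NT is the 2HG producing partner of a matched IDH1 knockdown line; 0% = DMSO-treated cells and -100% = media-only wells without cells; nearly all actives have a fitted effect of over 55% in size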
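750 cells/well, RPMI + 5% FBS; 2 h settle, compound pin-transfer, 48 h at 37 degrees C. CellTiter-Glo 10 min RT, luminescence. Normalized to DMSO and media-only wells.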
HepG2 tox: HepG2 cytotoxicity, counter-screen for TGF-b inhibitors; Potency, µM (top dose mostly 46.1 µM), without a hit: at the highest dose activity change, negative = cytotoxicity, actives largely listed as cytotoxic; 0.76% of 410,000 active; HepG2 CAGA-GFP viability, ATP luminescence, 18 h
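HepG2 CAGA-GFP cells (1000/well, DMEM with 1% FBS) received compound, then TGF-beta at 500 pg/mL final, and were incubated 18 hours at 37 degrees C. Viability was read by CellTiter-Glo luminescence. Media-only wells were set as complete cell-killing and DMSO as no toxicity.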
* marks the source's active call; other numbers are inactive results; ? = inconclusive; · = no result given; [ ] = another dose, or the depositor's remark. The call rests on the fitted dose curve; in most records, active means well fitted curve in the direction sought with a large enough effect; inconclusive means small, poorly fitted or top-dose-only effect, or another doubt; inactive means no such curve, though single readings can be large; an effect the other way counts as inactive or inconclusive. Potency means the concentration at half of the fitted maximal effect.

SMILES	TDP1 cell noCPT	DT40 TDP1 CPT	TGFb inhibitor	HT1080 IDH1KD tx	HT1080NT lethal	HepG2 tox
Cc1cccc(Nc2nc(N)c([N+](=O)[O-])c(N3CCCC(C)C3)n2)c1 (stereo not drawn)	10µM*	13µM*	?	?	?	-88%
CC(C)(C)NC(=O)C(c1ccc(C(F)(F)F)cc1)n1c(=O)c(-c2cc3ccccc3[nH]2)nc2ccccc21 (stereo not drawn)	?	?	·	21µM*	?	·
CN(Cc1nc(-c2ccncc2)no1)S(=O)(=O)c1ccc(Cl)cc1	?	?	-24%	-12%	3%	0%
CCN(CC(=O)Nc1ccc(OC)cc1)C(=O)CSCC(=O)Nc1cc(C)on1	-5%	-3%	-17%	-13%	-3%	-13%
Cc1cc2c(c(C)c1Br)C(c1ccc3c(c1)OCO3)CC(=O)O2 (stereo not drawn)	6%	-6%	20µM*	-3%	-1%	-89%
COc1ccccc1N(CC(=O)Nc1cc(C)on1)S(=O)(=O)c1ccc(Cl)cc1	18µM*	18µM*	?	-6%	-16%	1%
CCOCCn1c(CN2CCN(c3cccc(Cl)c3)CC2)nc2c1c(=O)n(C)c(=O)n2C	5.2µM*	7.3µM*	-15%	-5%	-19%	-23%
NC(Cc1ccc(Cl)cc1)c1csc(Nc2ccc(C(F)(F)F)cn2)n1 (stereo not drawn)	9.2µM*	9.2µM*	?	?	?	-98%
COc1ccc2nc3sc(C(=O)Nc4cc(Cl)c(OC)cc4OC)cc3cc2c1	5.8µM*	?	-25%	·	·	-1%
Cc1csc2nc(O)c(C(=O)NCCCc3ccccc3)c(=O)n12	15µM*	15µM*	-16%	10%	-4%	-15%
COc1ccc(C2c3c(n(C)c4ccccc34)C(=O)N2CC(=O)Nc2ccc(Cl)cc2)cc1 (stereo not drawn)	?	18µM*	2.5µM*	·	·	-29%
COc1ccc(CC(=O)OCC(=O)Nc2c(C)n(C)n(-c3ccccc3)c2=O)cc1OC	14%	-12%	1%	0%	0%[9.24 µM]	0%
CC1(C)S[C@H]2[C@@H](NC(=O)C(N)c3ccccc3)C(=O)N2[C@H]1C(=O)O (stereo partly drawn)	3%	0%	·	·	·	·
Cc1cc2nc3ccc(=[N+](C)C)cc-3sc2cc1N	0.41µM*	1.2µM*	?	4.1µM*	8.2µM*	8.9µM*
CCc1cc(C(=O)NC2CCCc3c2cnn3-c2ccc(F)cc2F)no1 (stereo not drawn)	18µM*	21µM*	1%	-10%	0%	-75%
Cn1c(N)c(C(=O)COC(=O)c2ccc([N+](=O)[O-])o2)c(=O)n(C)c1=O	?	18µM*	13µM*	-29%	?	-43%
Cc1cc(Br)c2c(c1)C(O)(N1CCCCC1C)C(=O)N2 (stereo not drawn)	-29%	1%	-24%	-6%	-2%	-27%
CCC(Sc1nnc(-c2ccc(C)c(Cl)c2)n1CC)C(=O)Nc1nccs1 (stereo not drawn)	15µM*	18µM*	-14%	-25%	-4%	-42%
CCCCNC(=O)C[C@@H]1C[C@@]2(C(=O)OCC)CCC=C2N(CCC2=CCCCC2)C1=O	?	18µM*	·	-18%	0%	·
Cc1ccc([C@@H]2CC=C(C(=O)O)[C@H](c3ccccc3)N2S(=O)(=O)c2ccc(C)cc2)cc1	-12%	-1%	8%	-3%	-15%	1%
O=C(NCc1ccc(F)cc1)c1cc(C2CCCN(C(=O)c3cccs3)C2)on1 (stereo not drawn)	?	-20%	3%	11%	-3%	-5%
CC(=O)NC(Cc1c(F)c(F)c(F)c(F)c1F)C(=O)NCC(N)C(=O)c1ccccc1 (stereo not drawn)	20µM*	?	·	-3%	15%	·
O=C(CCN1CCc2ccccc2C(c2ccccc2)C1)c1ccc2c(c1)OCCO2 (stereo not drawn)	3.3µM*	3.3µM*	?	?	?	-110%
CCCNC(=O)C(Cc1ccc(F)cc1)NC(=O)c1ccccc1 (stereo not drawn)	-16%	-25%	2%	2%	21%	1%
COc1ccc2[nH]cc(CCNc3cc(-c4cccc(C#N)c4)ncn3)c2c1	?	21µM*	·	·	·	·
SMILES	TDP1 cell noCPT	DT40 TDP1 CPT	TGFb inhibitor	HT1080 IDH1KD tx	HT1080NT lethal	HepG2 tox
Cc1cccc(C)c1NC(=O)C1(C)CN(S(C)(=O)=O)CC(=O)N1CCc1c[nH]c2ccccc12 (stereo not drawn)	1%	15%	·	-8%	-15%	·
CSCc1ccc(C(=O)NC2CC(C)(C)Cc3c2cnn3-c2ccc(F)cc2)o1 (stereo not drawn)	-30%	?	-18%	-19%	-8%	0%
COc1ccc(CCNS(=O)(=O)c2ccc3c(c2)CC(C)N3C(=O)C2CCC2)cc1OC (stereo not drawn)	13µM*	?	-22%	·	·	-6%
Cc1ccc(CNS(=O)(=O)NCc2ccc(Cl)cc2)cc1	-4%	-15%	1%	1%	3%	8%
COc1ccc(C)cc1NC(=O)Cn1c(=O)oc2cc(S(=O)(=O)NCc3ccccc3)ccc21	15µM*	16µM*	?	·	·	-18%
Cc1nnc(NC(=O)CSCc2cc(=O)c3ccc(C)c(C)c3[nH]2)s1	?	0%	-1%	·	·	5%
COC(=O)c1cc(C(=O)N2CCN(c3cccc(Cl)c3)CC2)cc([N+](=O)[O-])c1	0.92µM*	0.65µM*	-23%	0.46µM*	0.52µM*	0%
Cc1ccc2[nH]c(=O)c(CN(Cc3ccc4c(c3)OCO4)Cc3nnnn3C3CCCC3)cc2c1	?	?	-28%	-1%	-2%	-12%
Cc1ccc(NC(=O)C2CCCN2S(=O)(=O)c2cccc3cccnc23)cc1 (stereo not drawn)	?	?	?	·	·	-15%
Oc1ccc(C=Nc2ccc(N3CCOCC3)cc2)c(O)c1	-20%	-22%	-37%	-16%	-10%	-3%
Cc1ccc(NC(=O)c2ccc(CN3C(=O)CCn4nc(C)cc43)cc2)c(Cl)c1	?	?	?	·	·	-42%
